# Results as given in PMC7862700, “An all-to-all approach to the identification of sequence-specific readers for epigenetic DNA modifications on cytosine”.
# Columns and labels:
# Test in all cases: DAPPL (digital affinity profiling via proximity ligation, sequencing); 10 mM Tris-HCl pH 7.5, 50 mM NaCl, 1 mM DTT, 4% glycerol, room temperature, 30 min; GST-TFs on glutathione beads, 16-mer random dsDNA library, 0.1% formaldehyde crosslink after washing; high values mean tight binding
# Conditions in all cases: protein: recombinant; tags: N-terminal GST; dsDNA, one strand shown
# FLI1 = target: T1, FLI1 (Homo sapiens, UniProt Q01543 1-452)
# T1 sequence: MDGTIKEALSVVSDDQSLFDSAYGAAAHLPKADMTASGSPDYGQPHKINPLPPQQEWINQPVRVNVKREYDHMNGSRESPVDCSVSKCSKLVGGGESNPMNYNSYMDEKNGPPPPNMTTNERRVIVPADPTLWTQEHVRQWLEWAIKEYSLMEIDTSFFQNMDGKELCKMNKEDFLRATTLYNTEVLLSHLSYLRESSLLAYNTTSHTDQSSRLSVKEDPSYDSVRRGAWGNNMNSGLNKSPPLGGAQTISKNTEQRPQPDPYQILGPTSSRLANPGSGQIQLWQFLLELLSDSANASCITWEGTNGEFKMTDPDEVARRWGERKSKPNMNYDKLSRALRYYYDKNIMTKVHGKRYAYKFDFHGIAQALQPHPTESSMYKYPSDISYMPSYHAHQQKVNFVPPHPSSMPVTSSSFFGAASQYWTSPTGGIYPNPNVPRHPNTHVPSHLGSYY
# Outline: (§1)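 Human transcription factors carrying a GST fusion were produced in yeast, bound to glutathione beads, tagged with DNA barcodes and pooled together with a tag-only sample. Each pool was held with 200 nmole of a random double-stranded 16-mer DNA library in Tris/NaCl/DTT/glycerol buffer for 30 min at room temperature, then washed, crosslinked in 0.1% formaldehyde, proximity-ligated with BsaI/T4 ligase (1 h, 37 °C), PCR-amplified and sequenced on an Illumina NextSeq500. Binding signal is the read frequency of each hexamer for a given factor divided by its frequency in the tag-only sample.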
# ELK1 = target: T2, ELK1 (Homo sapiens, UniProt P19419 1-428)
# T2 sequence: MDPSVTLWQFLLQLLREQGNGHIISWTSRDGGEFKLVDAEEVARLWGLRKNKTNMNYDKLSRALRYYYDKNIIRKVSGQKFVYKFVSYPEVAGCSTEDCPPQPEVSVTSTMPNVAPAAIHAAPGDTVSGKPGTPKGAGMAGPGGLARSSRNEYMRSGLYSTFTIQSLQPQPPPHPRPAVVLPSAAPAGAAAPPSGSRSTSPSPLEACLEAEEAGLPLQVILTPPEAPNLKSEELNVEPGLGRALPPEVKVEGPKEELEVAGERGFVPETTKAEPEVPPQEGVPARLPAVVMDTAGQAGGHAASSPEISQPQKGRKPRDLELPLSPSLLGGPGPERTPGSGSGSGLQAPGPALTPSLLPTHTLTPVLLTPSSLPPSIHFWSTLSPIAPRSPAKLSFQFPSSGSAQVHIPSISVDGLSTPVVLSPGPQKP
# Outline: as §1
# GABPA = target: T3, GABPA (Homo sapiens, UniProt Q06546 1-454)
# T3 sequence: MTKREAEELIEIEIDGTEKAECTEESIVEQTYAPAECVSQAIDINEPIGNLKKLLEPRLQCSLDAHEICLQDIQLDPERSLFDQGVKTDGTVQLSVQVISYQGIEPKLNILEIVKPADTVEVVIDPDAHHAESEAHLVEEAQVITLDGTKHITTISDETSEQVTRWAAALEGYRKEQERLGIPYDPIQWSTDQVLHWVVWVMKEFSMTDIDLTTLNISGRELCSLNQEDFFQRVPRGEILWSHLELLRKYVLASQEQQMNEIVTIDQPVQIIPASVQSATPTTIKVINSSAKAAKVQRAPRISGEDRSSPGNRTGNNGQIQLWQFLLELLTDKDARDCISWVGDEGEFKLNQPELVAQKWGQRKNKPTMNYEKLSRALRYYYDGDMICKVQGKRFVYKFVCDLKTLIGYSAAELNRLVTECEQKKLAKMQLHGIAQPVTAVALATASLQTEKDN
# Outline: as §1
# ERG = target: T4, ERG (Homo sapiens, UniProt P11308 1-479)
# T4 sequence: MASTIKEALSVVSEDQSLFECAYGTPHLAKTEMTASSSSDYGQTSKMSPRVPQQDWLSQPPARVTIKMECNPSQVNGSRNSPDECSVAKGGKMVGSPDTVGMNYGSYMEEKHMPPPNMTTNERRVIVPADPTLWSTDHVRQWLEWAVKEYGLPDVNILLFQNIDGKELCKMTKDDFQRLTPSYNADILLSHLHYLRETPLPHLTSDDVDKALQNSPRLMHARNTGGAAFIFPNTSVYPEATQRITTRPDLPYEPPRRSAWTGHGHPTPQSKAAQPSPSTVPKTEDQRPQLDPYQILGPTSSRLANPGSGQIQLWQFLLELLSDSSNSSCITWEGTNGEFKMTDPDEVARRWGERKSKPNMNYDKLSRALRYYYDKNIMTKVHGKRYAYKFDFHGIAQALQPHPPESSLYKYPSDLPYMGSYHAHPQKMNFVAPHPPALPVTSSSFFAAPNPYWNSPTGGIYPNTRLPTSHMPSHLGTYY
# Outline: as §1
# ELF1 = ELF1 (Homo sapiens, UniProt P32519 1-619)
# ELF1, sequence (P32519 whole entry): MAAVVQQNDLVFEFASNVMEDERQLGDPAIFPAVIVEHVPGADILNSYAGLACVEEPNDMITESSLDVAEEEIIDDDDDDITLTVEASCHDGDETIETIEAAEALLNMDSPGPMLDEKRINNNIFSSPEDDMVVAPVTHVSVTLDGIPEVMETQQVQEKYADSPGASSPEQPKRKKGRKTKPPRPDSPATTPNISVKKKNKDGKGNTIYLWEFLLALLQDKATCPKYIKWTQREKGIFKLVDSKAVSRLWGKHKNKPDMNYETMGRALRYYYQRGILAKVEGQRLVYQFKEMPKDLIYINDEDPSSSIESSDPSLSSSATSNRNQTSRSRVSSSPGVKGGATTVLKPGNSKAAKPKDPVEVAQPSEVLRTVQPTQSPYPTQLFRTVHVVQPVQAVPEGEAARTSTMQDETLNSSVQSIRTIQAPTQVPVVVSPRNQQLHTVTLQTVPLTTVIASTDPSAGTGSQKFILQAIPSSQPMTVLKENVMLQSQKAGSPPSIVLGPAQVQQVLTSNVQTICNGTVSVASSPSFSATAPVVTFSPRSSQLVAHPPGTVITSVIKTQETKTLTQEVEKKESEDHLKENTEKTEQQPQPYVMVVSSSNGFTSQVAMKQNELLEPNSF
# Outline: as §1
# EHF = target: T5, EHF (Homo sapiens, UniProt Q9NZC4 1-300)
# T5 sequence: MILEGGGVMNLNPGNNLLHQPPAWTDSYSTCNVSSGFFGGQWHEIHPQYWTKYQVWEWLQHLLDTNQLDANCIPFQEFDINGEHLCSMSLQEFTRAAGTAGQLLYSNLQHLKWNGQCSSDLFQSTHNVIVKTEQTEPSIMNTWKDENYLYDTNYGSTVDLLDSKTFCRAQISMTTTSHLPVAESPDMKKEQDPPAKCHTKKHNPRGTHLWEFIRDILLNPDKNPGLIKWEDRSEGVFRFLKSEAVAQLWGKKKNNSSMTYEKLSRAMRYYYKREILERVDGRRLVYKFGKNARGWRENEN
# Outline: as §1
# SPIB = SPIB (Homo sapiens, UniProt Q01892 1-262)
# SPIB, sequence (Q01892 whole entry): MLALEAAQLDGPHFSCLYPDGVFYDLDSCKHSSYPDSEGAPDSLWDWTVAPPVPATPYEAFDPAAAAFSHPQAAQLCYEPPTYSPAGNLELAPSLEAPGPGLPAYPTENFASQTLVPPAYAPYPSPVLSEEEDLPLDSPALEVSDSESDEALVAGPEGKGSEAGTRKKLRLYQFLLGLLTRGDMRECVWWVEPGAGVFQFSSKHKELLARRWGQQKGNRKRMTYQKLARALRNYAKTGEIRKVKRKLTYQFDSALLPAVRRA
# Outline: as §1
# ELK3 = target: T6, ELK3 (Homo sapiens, UniProt P41970 1-407)
# T6 sequence: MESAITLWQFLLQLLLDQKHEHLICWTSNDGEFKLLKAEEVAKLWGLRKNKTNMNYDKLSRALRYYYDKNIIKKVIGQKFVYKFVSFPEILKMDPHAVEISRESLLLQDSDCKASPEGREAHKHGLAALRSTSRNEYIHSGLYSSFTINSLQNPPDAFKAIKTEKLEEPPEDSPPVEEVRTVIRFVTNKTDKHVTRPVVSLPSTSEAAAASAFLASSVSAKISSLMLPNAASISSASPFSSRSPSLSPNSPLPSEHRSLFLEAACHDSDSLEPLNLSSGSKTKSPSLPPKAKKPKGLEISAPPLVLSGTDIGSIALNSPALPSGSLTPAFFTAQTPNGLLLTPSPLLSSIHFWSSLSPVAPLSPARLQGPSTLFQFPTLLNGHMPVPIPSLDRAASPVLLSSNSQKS
# Outline: as §1
sequence,measurement,setting,value
GCACGA,binding signal,FLI1,"1.14 fold enrichment (6-mer frequency, TF over GST control)"
same,binding signal,ELK1,"1.02 fold enrichment (6-mer frequency, TF over GST control)"
same,binding signal,GABPA,"1.23 fold enrichment (6-mer frequency, TF over GST control)"
same,binding signal,ERG,"1.02 fold enrichment (6-mer frequency, TF over GST control)"
same,binding signal,ELF1,"1.05 fold enrichment (6-mer frequency, TF over GST control)"
same,binding signal,EHF,"1.09 fold enrichment (6-mer frequency, TF over GST control)"
same,binding signal,SPIB,"1.08 fold enrichment (6-mer frequency, TF over GST control)"
same,binding signal,ELK3,"1 fold enrichment (6-mer frequency, TF over GST control)"
